Measurements published in PubChem BioAssay (NCATS).
Results filed as inconclusive are left out. Activity calls are given as the source filed them. Unless noted, calls come from the whole dose curve; as a rule, active = well fitted curve in the direction sought with a large enough effect; inconclusive = small, poorly fitted or top-dose-only effect, or another doubt; inactive = no such curve, though single readings can be large; an effect the other way counts as inactive or inconclusive.

How the values were obtained:
[1] = Cell Viability - BJ (AID 421; calls by dose curve;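 note: potency is the fitted concentration of half-maximal effect; cells exposed to compound for 40 hours at 37 °C before readout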); conditions: BJ fibroblast viability, qHTS
How it was run: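 Cytotoxicity in human BJ foreskin fibroblasts is scored as loss of cellular ATP after a 40-hour exposure, measured by luciferase luminescence. Controls are DMSO and 100 uM tamoxifen.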

[2] = Cell Viability - Jurkat (AID 426;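 active = dose-dependent loss of cell ATP signal giving a full or clear fitted curve, ranked by lower potency value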; note: potency is the fitted concentration of half-maximal effect); conditions: qHTS
How it was run: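 Seed 5000 Jurkat E6-1 cells/well; add compound; incubate 40 hr at 37 °C; add CellTiter-Glo; wait 20 min at room temperature; read luminescence. Fit concentration-response with Hill equation for AC50.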

[3] = Cell Viability - Hek293 (AID 427;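 active = compounds whose dose-response curve shows a full or clear partial loss of cell viability, called from curve shape rather than a numeric limit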;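 note: potency is the fitted concentration of half-maximal effect; cells exposed to compound for 40 hours at 37 °C before reading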); conditions: qHTS
How it was run: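 qHTS, human embryonic kidney (adenovirus-transformed) cells; 40 hr cpd, 37 °C; CellTiter-Glo ATP luminescence. Norm: DMSO = 0, 100 uM tamoxifen = 100% inhibition. Hill-fit AC50.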

[4] = Cell Viability - HepG2 (AID 433; calls by dose curve;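 note: potency is the fitted concentration of half-maximal effect; potency for ATP loss meaning cytotoxicity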); conditions: qHTS
How it was run: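 Cytotoxicity read as ATP loss (CellTiter-Glo luminescence) after 40 hr compound exposure of HepG2, 1500 cells/well, 37 °C. AC50 by Hill equation; 0% set by DMSO, 100% inhibition by 100 uM tamoxifen.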

[5] = Cell Viability - MRC5 (AID 434; calls by dose curve;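 note: potency is the fitted concentration of half-maximal effect; potency reflects cytotoxicity seen as loss of intracellular ATP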); conditions: MRC5 lung fibroblast viability, qHTS
How it was run: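 MRC5 normal human lung fibroblasts, 1500 cells/well, exposed to compound for 40 hr at 37 C. Cellular ATP was read by CellTiter-Glo luminescence; data normalized to DMSO and 100 uM tamoxifen, with AC50 from Hill fits.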

[6] = Cell Viability - SK-N-SH (AID 435; calls by dose curve; note: potency is the fitted concentration of half-maximal effect); conditions: SK-N-SH neuroblastoma cell viability qHTS
How it was run: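 qHTS cytotoxicity: CellTiter-Glo ATP luminescence after 40 h compound exposure of human neuroblastoma SK-N-SH cells at 37 °C. AC50 derived by Hill-equation fitting, with DMSO as basal and 100 uM tamoxifen as full inhibition.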

[7] = Cell Viability - N2a (AID 540); conditions: N2a mouse neuroblastoma cell viability; activity change, negative = cytotoxicity: at 92.2 µM (top of the series);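 note: plate controls were DMSO alone for no effect and tamoxifen control for full effect; nearly all actives have a fitted effect of over 45% in size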
How it was run: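 First, 1500 N2a cells per well incubate 5 hr at 37 °C; next, compounds are added and incubated 40 hr at 37 °C; finally CellTiter-Glo is added and luminescence read after 20 min, with AC50 derived by Hill modeling.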

[8] = Cell Viability - HUV-EC-C (AID 542); conditions: HUV-EC-C endothelial cell viability, qHTS; series mostly up to 92.2 µM; note: % is set by controls: 0 for no effect and ±100 for the full control effect; nearly all actives have a fitted effect of over 35% in size
How it was run: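 Decrease in cellular ATP, quantified by luciferase luminescence, reflects toxicity in normal human vascular endothelial HUV-EC-C cells given compound for 40 hr in complete culture medium. Values are AC50s from concentration-response curves.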

[9] = Cell Viability - H-4-II-E (AID 543); conditions: H-4-II-E rat hepatoma viability; series mostly up to 92.2 µM; note: % is set by controls: 0 for no effect and ±100 for the full control effect; nearly all actives have a fitted effect of over 35% in size
How it was run: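 Here, cytotoxicity is measured in the rat hepatoma line H-4-II-E as loss of intracellular ATP after 40 hr compound treatment, detected by luciferase luminescence.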

[10] = Cell Viability - SH-SY5Y (AID 544); conditions: SH-SY5Y neuroblastoma cell viability; series mostly up to 92.2 µM;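 note: 0% = DMSO alone and -100% = 100 µM tamoxifen; nearly all actives have a fitted effect of over 55% in size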
How it was run: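 Cytotoxicity is scored as a concentration-dependent fall in intracellular ATP in human SH-SY5Y cells treated 40 hr in complete culture medium. Potency is expressed as AC50 from a Hill equation fit.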

[11] = Cell Viability - Renal Proximal Tubule (AID 545); conditions: renal proximal tubule cells viability; series mostly up to 91.7 µM;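 note: 0% = DMSO only and -100% = 100 µM tamoxifen; nearly all actives have a fitted effect of over 40% in size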
How it was run: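 Viability taken as intracellular ATP (CellTiter-Glo luminescence) after 40 hr, 37 °C compound treatment of primary proximal tubule cells from rat kidney, 1000 cells/well; Hill-equation fits of qHTS concentration-response data gave AC50.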

[12] = Cell Viability - Mesenchymal (AID 546); conditions: mesenchymal cells viability, qHTS; series mostly up to 91.7 µM;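 note: cells exposed to compound for 40 hours before reading; 0% = DMSO only and -100% = 100 µM tamoxifen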
How it was run: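 Human kidney mesenchymal cells from normal renal glomeruli, 1000 cells/well, rested 5 hr at 37 °C, then treated 40 hr at 37 °C in complete medium. Cellular ATP read by CellTiter-Glo luminescence; AC50 from Hill-equation fits.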

[13] = Cell Viability - NIH 3T3 (AID 541); conditions: NIH 3T3 cell viability, qHTS; series mostly up to 92.2 µM;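 note: plate controls were DMSO alone for no effect and tamoxifen positive control for full effect; nearly all actives have a fitted effect of over 25% in size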
How it was run: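 AC50 values reflect concentration-dependent loss of intracellular ATP in NIH 3T3 cells after 40 hr treatment in complete culture medium, quantified by luciferase-based luminescence.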

[14] = target: Glucocorticoid receptor (Homo sapiens) (UniProt P04150); assay: GR-GFP Redistribution (AID 450;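 active = compounds whose dose series gives a full or clear partial fitted curve of increased nuclear translocation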; note: potency is the fitted concentration of half-maximal effect); conditions: U2OS GR-GFP nuclear translocation, laser cytometry, 2 h
[15] = target: Glucocorticoid receptor (Homo sapiens) (UniProt P04150); assay: GR-EFC Redistribution (AID 451; calls by dose curve; note: potency is the fitted concentration of half-maximal effect); conditions: CHO-K1 GR-EFC translocation, beta-gal luminescence, 2 h
How it was run: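 CHO-K1 cells expressing nuclear EA and GR-ED fragments of b-gal; compounds titrated up to 46 uM final, 2 h at 37 C. GR nuclear translocation read as complemented b-gal luminescence after 1 h RT detection.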

[16] = target: Mitogen-activated protein kinase 10 (Mus musculus) (UniProt Q61831); assay: JNK3 AlphaScreen Assay (AID 530; active = well fitted curve in either direction with a large enough effect, not every such curve was filed as active;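 note: kinase came from lysate of stimulated human HepG2 cells; signal reports phosphorylation of biotinylated GST-cJun 1-79 at Ser73 with 10 µM ATP; % is set by controls: 0 for no effect and ±100 for the full control effect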); conditions: JNK3 lysate, c-Jun phosphorylation; series mostly up to 57.1 µM
How it was run: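 qHTS format: compounds tested as titrations against IL-1beta/TNF-alpha-activated HepG2 lysate JNK3 with biotin-GST-cJun substrate and 10 uM ATP at room temperature. Loss of anti-phospho-cJun AlphaScreen signal indicates inhibition.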

[17] = target: Cytochrome P450 1A2 (Homo sapiens) (UniProt P05177); assay: p450-cyp1a2 (AID 410; calls by dose curve;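 note: -100% = full effect of reference inhibitor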); conditions: recombinant CYP1A2, luciferin-ME demethylation, luminescence; series mostly up to 57 µM
How it was run: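 Inhibition was calculated relative to 57 uM furafylline (full inhibition). The reaction used human CYP1A2 at 20nM with Luciferin-ME at its Km, 100uM, driven by an NADPH-regenerating system for 60 min at room temperature.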

[18] = NFAT Signaling Pathway (AID 444; active = well fitted curve in either direction with a large enough effect, not every such curve was filed as active;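 note: carbachol stimulus at about its EC50 of 1 µM final; % is set by controls: 0 for no effect and ±100 for the full control effect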); conditions: Jurkat NFAT-bla M1, carbachol, beta-lactamase ratio, 5 h; at 38 µM (top of the series)
How it was run: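 Jurkat cells with NFAT-driven β-lactamase reporter and co-expressed M1 receptor, stimulated with carbachol (final 1 uM, ~EC50), compound titration, 5 h at 37 °C. CCF4 loaded 1 h at RT; 460/530 nm ratio gave %activity and AC50.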

Sequence of Glucocorticoid receptor (Homo sapiens) (P04150 whole entry, looked up, the tested form may be a part): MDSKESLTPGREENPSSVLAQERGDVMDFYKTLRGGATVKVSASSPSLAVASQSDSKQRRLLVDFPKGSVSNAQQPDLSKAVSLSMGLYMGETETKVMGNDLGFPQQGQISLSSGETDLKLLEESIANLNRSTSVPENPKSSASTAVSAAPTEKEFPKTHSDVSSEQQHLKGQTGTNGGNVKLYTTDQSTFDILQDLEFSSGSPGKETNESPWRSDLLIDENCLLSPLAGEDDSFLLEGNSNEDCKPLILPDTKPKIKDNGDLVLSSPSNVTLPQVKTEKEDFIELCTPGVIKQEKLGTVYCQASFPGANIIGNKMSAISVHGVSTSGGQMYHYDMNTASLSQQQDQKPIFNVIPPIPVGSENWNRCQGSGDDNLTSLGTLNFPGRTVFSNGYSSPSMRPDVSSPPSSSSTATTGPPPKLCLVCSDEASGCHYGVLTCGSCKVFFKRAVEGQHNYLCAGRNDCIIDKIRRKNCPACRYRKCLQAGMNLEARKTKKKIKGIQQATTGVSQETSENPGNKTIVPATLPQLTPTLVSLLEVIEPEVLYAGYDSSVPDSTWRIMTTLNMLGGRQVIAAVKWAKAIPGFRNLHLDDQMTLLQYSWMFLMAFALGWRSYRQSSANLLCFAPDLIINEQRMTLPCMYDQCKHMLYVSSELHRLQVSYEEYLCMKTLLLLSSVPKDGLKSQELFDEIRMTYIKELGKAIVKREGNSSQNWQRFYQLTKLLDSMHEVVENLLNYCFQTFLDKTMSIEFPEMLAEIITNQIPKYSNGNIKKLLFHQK
Sequence of Cytochrome P450 1A2 (Homo sapiens) (P05177 whole entry, looked up): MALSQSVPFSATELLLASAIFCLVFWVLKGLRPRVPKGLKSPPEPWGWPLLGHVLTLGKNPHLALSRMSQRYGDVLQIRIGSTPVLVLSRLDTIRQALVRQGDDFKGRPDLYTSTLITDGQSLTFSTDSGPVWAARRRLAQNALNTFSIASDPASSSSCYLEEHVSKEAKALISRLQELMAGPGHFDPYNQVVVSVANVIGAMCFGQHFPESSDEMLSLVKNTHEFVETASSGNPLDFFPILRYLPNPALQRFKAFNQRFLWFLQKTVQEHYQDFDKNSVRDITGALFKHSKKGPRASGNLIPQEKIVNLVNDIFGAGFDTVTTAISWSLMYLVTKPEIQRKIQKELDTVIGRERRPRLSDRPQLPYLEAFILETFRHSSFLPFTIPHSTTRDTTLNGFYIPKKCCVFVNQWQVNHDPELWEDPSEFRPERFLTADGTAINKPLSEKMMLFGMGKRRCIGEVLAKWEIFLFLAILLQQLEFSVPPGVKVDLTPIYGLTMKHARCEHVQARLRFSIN

O=S(=O)(c1ccc(Cl)cc1)c1ccc(Cl)cc1
inactive: Potency [1] > 92 µM | Potency [2] > 92 µM | Potency [3] > 92 µM | Potency [4] > 92 µM | Potency [5] > 92 µM | Potency [6] > 92 µM | activity change, negative = cytotoxicity [7] -29.1% | Potency [8] | Potency [9] | Potency [10] | Potency [11] | Potency [12]

COc1ccc(C(c2ccc(OC)cc2)C(Cl)(Cl)Cl)cc1
inactive: Potency [1] > 92 µM | Potency [4] > 92 µM | Potency [5] > 92 µM | Potency [6] > 92 µM | Potency [13] | Potency [8] | Potency [12]

NC(=NCCC[C@H](N)C(=O)O)N[N+](=O)[O-]
inactive: Potency [14] > 46 µM | Potency [15] > 20.6 µM | outcome [16]

O=[N+]([O-])c1c(Cl)c(Cl)cc(Cl)c1Cl
inactive: Potency [1] > 92 µM | Potency [2] > 92 µM | Potency [3] > 92 µM | Potency [4] > 92 µM | Potency [5] > 92 µM | Potency [6] > 92 µM | outcome [16] | activity change, negative = cytotoxicity [7] 3.06% | Potency [8] | Potency [9] | Potency [10] | Potency [11] | Potency [12]

COC(=O)[C@@H](N)CCCN=C(N)N[N+](=O)[O-]
inactive: Potency [17] | Potency [14] > 46 µM | Potency [15] > 46 µM | outcome [16]

c1cc2ccc3cccc4ccc(c1)c2c34
inactive: Potency [1] > 92 µM | Potency [2] > 92 µM | Potency [3] > 92 µM | Potency [4] > 92 µM | Potency [5] > 92 µM | Potency [6] > 92 µM | activity change, negative = cytotoxicity [7] 2.91% | Potency [13] | Potency [8] | Potency [9] | Potency [10] | Potency [11] | Potency [12]

Nc1ccc([N+](=O)[O-])cc1
inactive: Potency [1] > 92 µM | Potency [2] > 92 µM | Potency [3] > 92 µM | Potency [4] > 92 µM | Potency [5] > 92 µM | Potency [6] > 92 µM | outcome [16] | activity change, negative = cytotoxicity [7] 0.412% | Potency [13] | Potency [8] | Potency [9] | Potency [10] | Potency [11] | Potency [12]

CCCCOC(=O)c1ccccc1C(=O)OCc1ccccc1
inactive: Potency [1] > 92 µM | Potency [2] > 92 µM | Potency [3] > 92 µM | Potency [4] > 92 µM | Potency [5] > 92 µM | Potency [6] > 92 µM | activity change, negative = cytotoxicity [7] -9.01% | Potency [13] | Potency [8] | Potency [9] | Potency [10] | Potency [11] | Potency [12]

OCCCBr
inactive: Potency [1] > 92 µM | Potency [2] > 92 µM | Potency [3] > 92 µM | Potency [4] > 92 µM | Potency [5] > 92 µM | Potency [6] > 92 µM | outcome [16] | activity change, negative = cytotoxicity [7] 9.77% | Potency [13] | Potency [8] | Potency [9] | Potency [10] | Potency [11] | Potency [12]

Cc1cc(O)ccc1Cl
inactive: Potency [1] > 92 µM | Potency [2] > 92 µM | Potency [3] > 92 µM | Potency [4] > 92 µM | Potency [5] > 92 µM | Potency [6] > 92 µM | outcome [16] | activity change, negative = cytotoxicity [7] -7.18% | Potency [13] | Potency [8] | Potency [9] | Potency [10] | Potency [11] | Potency [12]

O=[N+]([O-])c1c2ccccc2cc2ccccc12
inactive: Potency [1] > 92 µM | Potency [2] > 92 µM | Potency [3] > 92 µM | Potency [4] > 92 µM | Potency [5] > 92 µM | Potency [6] > 92 µM | outcome [16] | activity change, negative = cytotoxicity [7] -0.277% | Potency [13] | Potency [8] | Potency [9] | Potency [11] | Potency [12]

O=C(O)COc1ccccc1
inactive: Potency [1] > 92 µM | Potency [2] > 92 µM | Potency [3] > 92 µM | Potency [4] > 92 µM | Potency [5] > 92 µM | Potency [6] > 92 µM | outcome [16] | activity change, negative = cytotoxicity [7] -9.54% | Potency [13] | Potency [8] | Potency [9] | Potency [10] | Potency [11] | Potency [12]

O=[N+]([O-])c1cc([N+](=O)[O-])c2ccccc2c1
inactive: Potency [1] > 92 µM | Potency [2] > 92 µM | Potency [3] > 92 µM | Potency [4] > 92 µM | Potency [5] > 92 µM | Potency [6] > 92 µM | activity change, negative = cytotoxicity [7] -22.1% | Potency [13] | Potency [8] | Potency [10] | Potency [11] | Potency [12]

Nc1ccc(Cl)cc1
inactive: Potency [1] > 92 µM | Potency [2] > 92 µM | Potency [3] > 92 µM | Potency [4] > 92 µM | Potency [5] > 92 µM | Potency [6] > 92 µM | outcome [16] | activity change, negative = cytotoxicity [7] -1.41% | Potency [13] | Potency [8] | Potency [9] | Potency [10] | Potency [11] | Potency [12]

Cc1c(C(=O)c2cccc3ccccc23)c2cccc3c2n1[C@H](CN1CCOCC1)CO3
inactive: activity change, negative = inhibition [18] -21.8% | Potency [14] > 46 µM | Potency [15] > 46 µM | outcome [16]
